APOBEC3A inh = human APOBEC3A DNA deaminase inhibition | inhibition, % at 20 µM | 330,000 compounds, 0.41% hits | recombinant A3A, FAM/TAMRA ssDNA deamination fluorescence | AID 493011 | P31941;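 active = at least 40% inhibition at 20 µM here, with at most 30% in a related deaminase screen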;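 also: plate controls were A3A with DMSO for no effect and wells lacking A3A enzyme for full effect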
Target sequence (P31941 whole entry, looked up): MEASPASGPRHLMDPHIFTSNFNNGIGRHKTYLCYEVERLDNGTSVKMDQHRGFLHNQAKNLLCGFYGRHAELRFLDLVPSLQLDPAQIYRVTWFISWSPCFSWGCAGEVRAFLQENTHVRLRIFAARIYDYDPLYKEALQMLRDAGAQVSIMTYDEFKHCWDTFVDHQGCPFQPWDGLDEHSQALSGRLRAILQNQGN
APOBEC3G inh = inhibitors of human APOBEC3G DNA deaminase. inhibition, % at 20 µM. Q9HC16. 330,000 compounds, 0.28% hits. AID 493012. recombinant A3G, ssDNA deamination FAM/TAMRA fluorescence;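 active = inhibition of at least 40% at 20 µM, with no more than 30% in the related APOBEC3A deaminase screen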;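 also: plate controls were DMSO wells with A3G for no effect and wells lacking A3G enzyme for full effect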
Target sequence (Q9HC16 whole entry, looked up): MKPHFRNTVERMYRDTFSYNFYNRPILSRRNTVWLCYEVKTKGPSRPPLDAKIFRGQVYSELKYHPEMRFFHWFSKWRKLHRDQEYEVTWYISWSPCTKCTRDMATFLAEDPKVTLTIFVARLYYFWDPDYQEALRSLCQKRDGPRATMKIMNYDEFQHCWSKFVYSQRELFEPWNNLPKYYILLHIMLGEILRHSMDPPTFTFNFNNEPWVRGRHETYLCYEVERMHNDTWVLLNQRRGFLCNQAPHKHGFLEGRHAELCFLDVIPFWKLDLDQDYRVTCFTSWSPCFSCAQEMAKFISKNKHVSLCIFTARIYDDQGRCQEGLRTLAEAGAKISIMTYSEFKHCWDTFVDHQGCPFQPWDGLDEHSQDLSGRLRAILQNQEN
PfM18AAP inh = blocks P. falciparum M18 aspartyl aminopeptidase; recombinant PfM18AAP, H-Glu-NHMec fluorogenic cleavage; inhibition, % at 7.35 µM; 290,000 compounds, 1.2% hits;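 active = inhibition above the campaign mean inhibition over all tested compounds plus 3 SD, cut at about 28% in these data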;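 also: 0% = plate median of test compound wells and 100% = 2 mM ZnCl2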
Yeast superoxide = yeast age-related superoxide inhibition as caloric restriction mimetic. S. cerevisiae aged cells, superoxide DHE fluorescence; active compounds read low. 330,000 compounds, 0.18% hits. superoxide response (% of plate mean), % at 10 µM;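 active = superoxide response under a set limit, about three screen SD below normal, cut at about 65% in these data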;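 also: yeast aged for seven days with compound at 30 °C before DHE staining; 100% = average MFI of all compound-treated wells on the plate with controls excluded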
PfGluPho inh = PfG6PD (Plasmodium falciparum) enzyme inhibition; PfGluPho enzyme, NADPH resazurin-diaphorase fluorescence; inhibition, % at 20 µM; 350,000 compounds, 0.78% hits; AID 504690;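 active = inhibition reaching at least a set limit at 20 µM in the primary screen, cut at about 59% in these data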;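 also: 0% = DMSO wells with substrate and 100% = DMSO wells lacking glucose-6-phosphate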
PfG6PD confirm = confirmation of Plasmodium falciparum G6PD inhibitors; shares compounds with PfGluPho inh; recombinant PfGluPho, NADPH-diaphorase-resazurin fluorescence; inhibition, % at 20 µM; 2,400 compounds, 34% hits;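 active = inhibition of at least 50% at 20 µM in any single replicate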;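 also: 0% = DMSO with substrate and 100% = DMSO lacking glucose-6-phosphate substrate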
Diaph ctr 10uM = inhibits diaphorase or oxidizes, flagging false PfG6PD hits | 820 compounds, 39% hits | inhibition, % at 20 µM | diaphorase-coupled resazurin reduction, fluorescence, NADPH 10 uM | shares compounds with PfGluPho inh;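 active = average inhibition reaching 50% or more with the compound at 20 µM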;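 also: resorufin red fluorescence formed as diaphorase reduces resazurin using NADPH; 0% = DMSO with enzyme and 100% = DMSO without enzyme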
Diaph ctr 30uM = diaphorase inhibition or oxidation at 30 uM NADPH; shares compounds with PfGluPho inh; Diaphorase/resazurin coupled assay, resorufin fluorescence; inhibition, % at 20 µM; 820 compounds, 29% hits; AID 504863;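 active = inhibition averaging 50% or more, tested at 20 µM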;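 also: 0% = DMSO with enzyme and 100% = DMSO wells lacking diaphorase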
* = called active by the depositor; / = no result given. Most compounds without a hit are left out; they make up all but 2.4% or so of the library.

SMILES	APOBEC3A inh	APOBEC3G inh	PfM18AAP inh	Yeast superoxide	PfGluPho inh	PfG6PD confirm	others
C=CCOC(=O)C1=C(C)N=c2s/c(=C3\C(=O)N(CC(=O)O)c4ccccc43)c(=O)n2C1c1ccc(OC)cc1 (stereo unspecified)	-8	-7	-4	104	60*	-7
CN(C)c1ccc(/C=C/c2cccc[n+]2[O-])cc1	-4	-8	13	91	17	/
Cc1ccc2c(c1)c1ccc3c(c1n2C)C(=O)C=CC3=O	-4	2	3	/	66*	46
COc1ccc(NC(=O)Nc2nc3ccccc3s2)cc1	-4	-8	-6	104	3	/
CC(=O)N=Cc1c(C)c(C#N)c(=O)n(C)c1O	-1	-3	9	110	39	/
CCC(CC)CN1C(N(C)C)=NC[C@@H]1CC(C)C	-1	-3	/	94	-6	/
O=C1C=CC2=C3c4cc(O)c(O)cc4CC3(O)COC2=C1O (stereo unspecified)	/	/	/	/	81*	68*	Diaph ctr 10uM=16;Diaph ctr 30uM=22
COc1ccc(C)cc1NS(=O)(=O)c1ccc2c(c1)N(C)CCO2	-3	1	-12	126	-6	/
CCCCCCN1C[C@@H](n2cc(C3CC3)nn2)[C@H](O)C[C@@H]1c1ccc(Cl)cc1	/	/	/	/	-8	/
CN(NS(=O)(=O)c1ccc([N+](=O)[O-])cc1)c1ccccc1	/	/	/	/	82*	55*	Diaph ctr 10uM=91*;Diaph ctr 30uM=85*
Cc1cc(C)nc(/N=C(\N)Nc2ccc(C(C)C)cc2)n1	6	7	1	94	-16	/
Oc1c(Cl)cc(Cl)c2c1NCCC2	-1	18	13	/	78*	37
COc1ccc(C(C)=O)c(OCC(=O)NCCC2=CCCCC2)c1	/	/	/	/	65*	44
O=C(CN(c1ccccc1F)S(=O)(=O)c1ccccc1)NC1CCCCCC1	-5	-6	-14	96	-9	/
Cc1ccc(Nc2nc(N)c3ccccc3n2)cc1C	2	33	0	94	16	/
COC(=O)c1ccccc1S(=O)(=O)NNC(=O)Nc1ccccc1	-3	-10	0	104	-12	/
Cn1ccc2ccc(C3=CC(=O)C[C@H](c4ccc(F)cc4)C3)cc21	1	-3	/	86	16	/
CCOc1ccc(/C=C/[N+](=O)[O-])c2ccccc12	4	-1	22	73	64*	10
COc1ccccc1NC(=O)c1ccc2[nH]c(C)c(C)c2c1	-2	-6	-8	82	81*	32
COc1ccc(NC(=S)NNC(=O)c2cccs2)cc1	-4	-5	11	91	-7	/
O=C(NCCN1CCCC(O)C1)c1cc(COc2cccc(C(F)(F)F)c2)on1 (stereo unspecified)	/	/	/	/	-5	/
O=C(NCc1ccccc1)C1CCCN(C(=O)c2ccc(F)cc2)C1 (stereo unspecified)	0	-10	/	/	4	/
CCOC(=O)/C(=C/C=C1\Sc2cc(C)c(C)cc2N1CC)C(C)=O	/	/	22	/	31	/
O=C(N=Nc1c(O)[nH]c2ccccc12)c1cc(-c2cccs2)[nH]n1	1	0	-15	108	92*	39
Cc1ccc(C(=O)Nc2ncc([N+](=O)[O-])s2)cc1	/	/	-2	100	99*	85*	Diaph ctr 10uM=76*;Diaph ctr 30uM=63*
SMILES	APOBEC3A inh	APOBEC3G inh	PfM18AAP inh	Yeast superoxide	PfGluPho inh	PfG6PD confirm	others
COc1ccc(C(=O)Nc2nnc(S(=O)(=O)N(C)Cc3ccccc3)s2)cc1	-5	-9	4	92	71*	33
Cc1c(C(=O)Nc2ccc3c(c2)OCO3)oc2ccccc12	0	-13	6	96	61*	-3
O=C(CSc1cn(CCNC(=O)c2c(F)cccc2F)c2ccccc12)NCC1CCCO1 (stereo unspecified)	-2	-6	0	91	10	/
COc1cc(NCc2ccccc2O)c2ncccc2c1	-7	-10	3	/	65*	56*	Diaph ctr 10uM=-2;Diaph ctr 30uM=-7
O=C(N/N=C/c1cc2c(cc1[N+](=O)[O-])OCO2)c1ccccn1	15	15	5	101	72*	20
Cc1ccc(S(=O)(=O)Nc2ccc3[nH]c(=O)[nH]c3c2)c(C)c1	-2	-10	1	93	49	20
N#Cc1ccc(-c2nc3ccc(Br)cn3c2Cc2ccccc2)cc1	/	/	/	/	89*	13
COc1ccc(/C(C)=N/NC(=O)CNC(=O)/C=C\c2ccccc2OC)c(OC)c1	-3	-6	1	108	13	/
CCc1cc(C(=O)N2CCCC(Nc3ccc(F)c(F)c3)C2)n(C)n1 (stereo unspecified)	-1	-5	9	90	3	/
O=C(c1cc(-c2ccc(Cl)cc2)n(-c2ccc(Cl)cc2)n1)N1CCOCC1	4	-3	-9	91	34	/
Cc1ccc2[nH]c3c(=O)n(CC(=O)N4CCN(C)CC4)ncc3c2c1	-1	-3	-2	113	-4	/
O=C(/C=C/c1ccc(-c2ccccc2)o1)c1ccccc1	-1	-4	-21	98	111*	5
Cc1oc2c(c1C(=O)c1ccc(Cl)cc1)C(=O)C(=O)c1ccccc1-2	/	/	0	/	117*	88*	Diaph ctr 10uM=83*;Diaph ctr 30uM=77*
CC1=Nn2c(nnc2-c2n[nH]c3c2CCC3)SC1	5	3	2	105	-1	/
COc1ccc(C2(CNC(=O)c3ccc(OC)c([N+](=O)[O-])c3)CCCCC2)cc1OC	-5	-10	8	103	85*	53*	Diaph ctr 10uM=54*;Diaph ctr 30uM=43
O=[N+]([O-])c1cnc(Sc2ccncn2)c([N+](=O)[O-])c1	/	/	/	/	80*	59*	Diaph ctr 10uM=9;Diaph ctr 30uM=13
Cc1ccc(Cc2c(-c3ccc(F)cc3)nc3cc(C)ccn23)cc1	/	/	/	/	71*	-11
COCC(CN1CCN(C2=NS(=O)(=O)c3ccccc32)CC1)OC(=O)c1ccc(OC)cc1 (stereo unspecified)	-3	-8	2	96	5	/
OCCC1CN(CC2CCCCC2)CCN1CC1CCCCC1 (stereo unspecified)	-2	-7	-4	100	-5	/
Cc1ccc(NC(=O)COC(=O)CNC(=O)c2ccc(Br)cc2)c(C)c1	0	0	-8	98	-1	/
